Laboratory results taken from the supplement of paper PMC9254222.
In all, about 1,100 compounds were measured (“Renilla luciferase signal (cell health) relative to plate median”: median about 0.97, highest 2% from about 1.6 on). For the sample, the highest values were picked, then their nearest neighbours and some compounds at random.

Tested on: HEK293T (UBE3A T485A transfected, BAR Wnt reporter)
Assay: Renilla luciferase signal (cell health) relative to plate median (fold (linear ratio)); higher = higher Renilla signal
Conditions: 24 h
Procedure, shortened: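 HEK293T cells were grown in DMEM with 10% FBS at 37°C and 5% CO2, at 4500 cells/well in white 384-well plates. They were transfected with a BAR firefly luciferase Wnt reporter, TK-Renilla and an expression plasmid using Fugene 6. Four hours later, robots dosed the chemicals at 0.01–100 uM for 24 h, followed by Dual-Glo luciferase readout. Wnt activity (firefly/Renilla ratio) and cell health (raw Renilla) were median-centred per plate, averaged over four biological replicates.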

Structure (SMILES)	Renilla luciferase signal (concentration: 0.1 uM)	Renilla luciferase signal (concentration: 1 uM)	Renilla luciferase signal (concentration: 10 uM)	Renilla luciferase signal (concentration: 100 uM)	Renilla luciferase signal (concentration: 0.01 uM)
COc1cc(C(C)C)c2c(c1)S(=O)(=O)N(COc1cc(=O)n3cccc(OCCN4CCCCC4)c3n1)C2=O	1.26	1.3	1.21	0.497	
COc1cc(S(=O)(=O)[O-])c(C)cc1/N=N/c1c(O)ccc2cc(S(=O)(=O)[O-])ccc12.[Na+].[Na+]	0.934	0.936	0.887	0.502	
O=C1CN(N=Cc2ccc([N+](=O)[O-])o2)C(=O)N1 [Nitrofurantoin]	0.891	1.01	1.69	0.345	
S=C([S-])NCCNC(=S)[S-].[Mn+2] [Maneb]	1.01	0.995	0.968	0.105	0.874
O=C(Nc1ccc(Cl)cc1)Nc1ccc(Cl)c(Cl)c1 [Triclocarban]	1	0.895	0.408	0.021	
CCCCCCCCCCCCN1CCCC1=O [1-Dodecyl-2-pyrrolidinone]	0.846	0.856	0.929	0.883	
CCCCCCCCCCCCCCC [Pentadecane]	0.808	0.899	0.973	1.16	
CC(=O)Nc1ccc(O)cc1 [Acetaminophen]	0.68	0.735	0.812	1.3	
O=C(O)c1cccc(C[C@@H]2COc3ccc(OCc4nc5cc(F)ccc5s4)cc3[C@@H]2O)c1	1.04	1.05	1.17	0.94	
C=CCCCCCCCCCCCC [1-Tetradecene]	1.14	1.17	0.992	1.23	
CCOC(=O)CCC(=O)OCC [Diethyl butanedioate]	0.922	0.965	0.973	1.25	
C[C@]12CC[C@@H]3c4ccc(O)cc4C[C@@H](CCCCCCCCCS(=O)CCCC(F)(F)C(F)(F)F)[C@H]3[C@@H]1CC[C@@H]2O (stereo partly specified) [Fulvestrant]	1.07	1.04	1.09	0.48	
CC(=O)c1ccccc1 [Acetophenone]	0.867	0.964	0.94	1.11	
c1ccc2cc3ccccc3cc2c1 [Anthracene]	1.34	1.26	0.952	0.992	
COc1cccc(-c2ccc(/C=C\CN3CCCCCC3)cc2Cl)c1.Cl	1.01	1.16	1.14	2.06	
CC(=O)S[C@H](C(=O)N[C@H]1Cc2ccccc2[C@H]2CCC[C@@H](C(=O)O)N2C1=O)C(C)C [Ilepatril]	0.879	0.836	0.857	1.53	
Cc1oc(-c2ccccc2)nc1CCOc1cccc2c1ccn2CCC(=O)O	0.873	0.846	0.748	0.478	
CC(C)CCCCCCOC(=O)C1CCCCC1C(=O)OCCCCCCC(C)C (stereo unspecified) [Diisononyl cyclohexane-1,2-dicarboxylate]	0.946	1.13	1.06	1.38	
COCCOCCOC [Bis(2-methoxyethyl) ether]	1.08	1.3	1.34	1.31	
CCSC(=O)N(CC(C)C)CC(C)C [Butylate]	1.15	1.07	1.09	1.59	1.09
CN(C)[C@@H]1C(O)=C(C(N)=O)C(=O)[C@@]2(O)C(O)=C3C(=O)c4c(O)cccc4[C@@](C)(O)[C@H]3C[C@@H]12 [Tetracycline]	0.672	0.805	0.694	1.7	

Structure (SMILES)	Renilla luciferase signal (concentration: 0.1 uM)	Renilla luciferase signal (concentration: 1 uM)	Renilla luciferase signal (concentration: 10 uM)	Renilla luciferase signal (concentration: 100 uM)	Renilla luciferase signal (concentration: 0.01 uM)
CCOc1ccc2[nH]cc(C(=O)NCc3ccccc3)c(=O)c2n1	1.05	1.12	1.22	0.85	
c1ccc2ccccc2c1 [Naphthalene]	1.18	1.14	1.33	1.64	
OC[C@H]1O[C@@H]2O[C@H]3[C@H](O)[C@@H](O)[C@@H](O[C@H]4[C@H](O)[C@@H](O)[C@@H](O[C@H]5[C@H](O)[C@@H](O)[C@@H](O[C@H]6[C@H](O)[C@@H](O)[C@@H](O[C@H]7[C@H](O)[C@@H](O)[C@@H](O[C@H]1[C@H](O)[C@H]2O)O[C@@H]7CO)O[C@@H]6CO)O[C@@H]5CO)O[C@@H]4CO)O[C@@H]3CO [alpha-Cyclodextrin]	1.12	1.05	1.05	1.77	
CCN(CC)CCNc1ccc(CNC=O)c2sc3ccc(OC)cc3c(=O)c12	0.886	0.626	0.193	0.0173	
CC1(C)CC(N=C=O)CC(C)(CN=C=O)C1 (stereo not drawn) [Isophorone diisocyanate]	0.927	0.855	0.865	0.953	
Nc1ccc2c(c1)C(=O)c1ccccc1C2=O [2-Aminoanthraquinone]	1.16	0.898	0.829	0.621	
CN(C)C(=O)C1(N2CCCCC2)CCN(CC[C@@]2(c3ccc(Cl)c(Cl)c3)CN(C(=O)c3ccccc3)CCO2)CC1	0.903	0.888	0.664	0.0169	
Cc1ncc(CO)c(CO)c1O [Pyridoxine]	0.951	0.873	1	1.14	
O=C(O)CCCCC(=O)O [Hexanedioic acid]	0.851	0.762	0.865	1.08	
CCCCCCCCC(=O)O [Nonanoic acid]	0.743	0.854	0.901	0.975	
O=[N+]([O-])c1ccc(O)cc1 [4-Nitrophenol]	0.863	0.956	0.876	0.736	
COC(=O)c1ccccc1O [Methyl salicylate]	1.22	1.13	1.23	0.53	
O=C1CCC(N2C(=O)c3ccccc3C2=O)C(=O)N1 (stereo unspecified) [Thalidomide]	0.78	0.818	0.85	0.675	
[Cl-].[K+]	0.999	1.06	1.02	1.88	1.13
N=C(N)c1ccc(OCCCCCOc2ccc(C(=N)N)cc2)cc1.O=S(=O)(O)CCO.O=S(=O)(O)CCO [Pentamidine isethionate]	1.02	2.37	0.453	0.0508	
NC(CCCP(=O)(O)O)C(=O)O (racemic)	0.901	1.22	1.06	2.45	0.767
O=C(O)CC(O)C(=O)O (stereo unspecified) [Malic acid]	1.33	1.26	1.32	1.29	
CCCCCCCC(=O)O [Octanoic acid]	0.834	0.792	0.83	1.09	
COC(=O)c1ccc(C(=O)OC)cc1 [Dimethyl terephthalate]	0.95	1.09	1.01	1.36	
CCCCCCCCCCCCCCO [1-Tetradecanol]	0.93	0.831	0.94	0.92	
CCc1nc(N)nc(N)c1-c1ccc(Cl)cc1 [Pyrimethamine]	1.11	1.06	1.07	0.0813	

Structure (SMILES)	Renilla luciferase signal (concentration: 0.1 uM)	Renilla luciferase signal (concentration: 1 uM)	Renilla luciferase signal (concentration: 10 uM)	Renilla luciferase signal (concentration: 100 uM)	Renilla luciferase signal (concentration: 0.01 uM)
CCCCCCC(C)OC(=O)COc1nc(F)c(Cl)c(N)c1Cl (stereo unspecified) [Fluroxypyr-meptyl]	1.3	1.15	1.2	2.31	1.04
CC1(C)NC(=O)N(c2ccc([N+](=O)[O-])c(C(F)(F)F)c2)C1=O [Nilutamide]	1.05	1.09	0.995	0.268	
O=c1[nH]c2cc([N+](=O)[O-])c([N+](=O)[O-])cc2[nH]c1=O	1.01	1.02	1.09	1.96	1.11
c1ccc2c(c1)ccc1ccccc12 [Phenanthrene]	0.817	0.792	0.858	0.898	
O=C(O)c1cc(/N=N/c2ccc(S(=O)(=O)Nc3ccccn3)cc2)ccc1O [Sulfasalazine]	0.788	0.885	0.691	0.277	
CCN(CC)C(=O)c1cc(S(=O)(=O)Cc2ccccc2)c(N2CCC(c3ccccc3)CC2)cc1N(CC)CCN(C)C.O=C(O)C(F)(F)F [HMR1171 trifluoroacetate (1:1)]	0.802	0.767	0.648	0.249	
CCN(CC)C(=O)c1cccc(C)c1	0.897	0.949	0.847	1.79	0.895
O=C(CCCCCCCCc1cccnc1)N1CCC(C=C(c2ccccc2)c2ccccc2)CC1	0.898	0.875	0.939	0.0905	
CC(C)(C)C(O)C(Cc1ccc(Cl)cc1)n1cncn1 (stereo unspecified) [Paclobutrazol]	1.16	1.06	1.22	1.62	1.25
Cc1ccc(C)c(O)c1C [2,3,6-Trimethylphenol]	0.934	0.808	0.965	1.14	
CCNc1cccc(C)c1 [N-Ethyl-3-methylaniline]	1.02	0.916	0.98	0.872	
Cn1cnc2c1c(=O)[nH]c(=O)n2C [Theobromine]	0.97	0.856	1.15	1.22	
Cc1ccc(C)c(O)c1 [2,5-Dimethylphenol]	1.01	0.973	1.14	1.28	
NCc1cccc(C2CCN(C(=O)c3ccc(C#Cc4ccccc4F)o3)CC2)c1	1.16	0.989	1.04	1.31	
CC(=O)CC(c1ccccc1)c1c(O)c2ccccc2oc1=O (stereo unspecified) [Warfarin]	1.16	0.923	0.762	1.24	
CNCc1cc(F)ccc1Oc1ccc(Cl)c(Cl)c1	0.817	0.874	0.723	0.0625	
Cc1cccc(Nc2cc(Cl)nc(SCC(=O)O)n2)c1C [Pirinixic acid]	0.799	0.871	0.861	1.71	
Nc1cccc2c(N)cccc12 [1,5-Naphthalenediamine]	0.805	0.822	0.856	0.73	
Sc1nc2ccccc2s1 [2-Mercaptobenzothiazole]	0.981	0.791	0.768	0.92	
O=C(N[C@@H](Cc1ccccc1)[C@@H](O)C(=O)N1C[C@@H](O)[C@@H](O)C1)c1cc2cc(Cl)ccc2[nH]1 [Ingliforib]	0.797	0.711	0.851	0.148	
